This passage reports cytotoxicity call results from the antibiotic and cytotoxicity screens of Wong et al. (2023).

The campaign covered roughly 39,000 compounds. About 1,500 (3.8%) were called active. This excerpt belongs to a sample that is enriched for actives.

The assay deals with HSkMC (human skeletal muscle cells). The assay is described as follows: cytotoxicity call (relative viability < 0.9). The settings on record: 10 µM.
On to `CCCNC(=O)N1C[C@H](O)COC[C@@H]2O[C@@H](CC(=O)NCc3ccncn3)CC[C@H]21`, for which the cytotoxicity call was “inactive”.
With `O=C(N[C@H]1C=C[C@H](CC(=O)N2CCOCC2)O[C@H]1CO)c1ccc2c(c1)OCO2` the entry was “inactive”; with `Cn1c(=O)c2c(nc(SCSc3nc4c(c(=O)n(C)c(=O)n4C)n3C)n2C)n(C)c1=O`, “inactive”.
With `COc1ccc(S(=O)(=O)Nc2ccc3c(c2)C(=O)N([C@H](C)CO)C[C@H](C)[C@H](CN(C)C(=O)c2ccccc2)OCCCC[C@@H](C)O3)cc1` the entry was “inactive”; with `Cc1ccc(S(=O)(=O)Nc2ccc3c(c2)CC(=O)N([C@@H](C)CO)C[C@@H](C)[C@H](CN(C)C(=O)Nc2ccc(C(F)(F)F)cc2)O3)cc1`, “inactive”.
Then `C[C@H]1CN([C@@H](C)CO)C(=O)Cc2cc(NC(=O)Nc3ccc(C(F)(F)F)cc3)ccc2O[C@@H]1CN(C)C(=O)Nc1cccc2ccccc12`, with “inactive”; and `COc1ccc(S(=O)(=O)N[C@H]2C=C[C@H](CC(=O)NCCc3ccncc3)O[C@H]2CO)cc1`, with “inactive”.
As for `C[C@H](CO)N1C[C@H](C)[C@H](CN(C)C(=O)Nc2ccccc2)Oc2ncc(-c3cccc(C(F)(F)F)c3)cc2C1=O`, the cytotoxicity call was “inactive”.
With `COc1cccc(C#Cc2ccc([C@@H]3[C@H]4CN(S(=O)(=O)c5ccccc5C)CC(=O)N4[C@H]3CO)cc2)c1` the entry was “inactive”.
Then `COc1ccc(NC(=O)Nc2ccc3c(c2)C(=O)N([C@H](C)CO)C[C@@H](C)[C@H](CN(C)Cc2ccc(C(F)(F)F)cc2)OCCCC[C@H](C)O3)cc1`, with “inactive”.
On to `C[C@@H]1CN([C@@H](C)CO)C(=O)Cc2cc(NS(=O)(=O)c3ccc(Cl)cc3)ccc2O[C@@H]1CN(C)Cc1ccc(C(F)(F)F)cc1`, for which the cytotoxicity call is “active”.
Then `C[C@H](CO)N1C[C@H](C)[C@@H](CN(C)S(=O)(=O)c2ccccc2F)Oc2ncc(C#Cc3ccccc3F)cc2C1=O`, with “active”.
Then `COc1ccccc1C#Cc1cnc2c(c1)C(=O)N([C@H](C)CO)C[C@@H](C)[C@H](CN(C)S(=O)(=O)c1cn(C)cn1)O2`, with “active”; and `COc1cc(C(=O)NCc2ccc(OCCN(C)C)cc2)cc(OC)c1OC.Cl`, with “inactive”; and `C[C@@H]1CN([C@@H](C)CO)C(=O)c2cc(NS(C)(=O)=O)ccc2O[C@H]1CN(C)Cc1ccc(C(=O)Nc2ccccc2N)cc1`, with “inactive”.
With `C[C@@H]1CN([C@@H](C)CO)C(=O)c2cc(NC(=O)Nc3ccc(F)cc3)ccc2O[C@@H]1CN(C)C(=O)Nc1cccc2ccccc12` the entry was “active”; with `Cc1ccc(S(=O)(=O)Nc2ccc3c(c2)C(=O)N([C@@H](C)CO)C[C@H](C)[C@H](CN(C)Cc2ccc(C(F)(F)F)cc2)OCCCC[C@@H](C)O3)cc1`, “inactive”.
Take `Cc1noc(C)c1NC(=O)N(C)C[C@H]1Oc2ncc(C#CCN(C)C)cc2C(=O)N([C@H](C)CO)C[C@H]1C`: the cytotoxicity call is “inactive”.
